Assay [1] in a line: qHTS profiling for inhibitors of Plasmodium falciparum proliferation (AID 504749). Further: nearly all actives have a fitted effect of over 60% in size.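 On activity, negative = inhibition: 0% = DMSO vehicle and full inhibition = artemisinin control.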 The conditions noted are these: P. falciparum in erythrocytes, SYBR Green DNA, 72 h. In outline: (§1)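 Three-day growth assay of blood-stage parasites in erythrocytes (0.3% parasitemia, 2.5% hematocrit) at 37 C, 5% CO2, quantified by SYBR Green DNA staining after overnight detergent lysis.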
For orientation: In qHTS, concentration-response curves come from the screen itself.

The next assay has as its system 3D7. The description is as above. Particulars: P. falciparum in erythrocytes, SYBR Green DNA, 72 h; series mostly up to 28.7 µM. In outline:
as §1

In another assay the test system is 7G8. The description is as above. Particulars: P. falciparum in erythrocytes, SYBR Green DNA, 72 h; series mostly up to 28.7 µM. In outline: as §1
The next assay relates to AA1029. The description is as above. Particulars: P. falciparum in erythrocytes, SYBR Green DNA, 72 h; series mostly up to 28.7 µM. Summed up:
as §1

Another assay has as its system AS120. The assay is described as above. Particulars: P. falciparum in erythrocytes, SYBR Green DNA, 72 h; series mostly up to 28.7 µM. In outline:
as §1

The subject of the next assay is ATS189. The description is as above. Particulars: P. falciparum in erythrocytes, SYBR Green DNA, 72 h; series mostly up to 28.7 µM. In outline: as §1
The test system of a further assay is ATS95. Described as above. The conditions noted are these: P. falciparum in erythrocytes, SYBR Green DNA, 72 h; series mostly up to 28.7 µM. In outline:
as §1

The mark [2] stands for this setting: at 28.7 µM (top of the series), parasite line A.
[3] abbreviates: at 28.7 µM (top of the series), parasite line B.
Where [4] appears, read: at 12.8 µM (top of the series), parasite line A.
Where [5] appears, read: at 12.8 µM (top of the series), parasite line B.

Records with an inconclusive call do not appear. Unmarked numbers belong to inactive results. Calls of active or inactive are those of the source. The call rests on the fitted dose curve; in most records, active means well fitted inhibition curve with a large enough effect; inconclusive means small, poorly fitted or top-dose-only effect; inactive means flat fitted curve, though single readings scatter.
Potency means the concentration at half of the fitted maximal effect.

Regarding `N[C@@H](Cc1cnc[nH]1)C(=O)O`, the activity, negative = inhibition in assay [1] (setting [2]) is 3.46%; in assay [1] (setting [3]), 9.36%. Moreover, the Potency result in the assay on 3D7, with 7G8, in the assay on AA1029, in the assay on AS120, in the assay on ATS189 and in the assay with ATS95 was “inactive” in each case.
On to `NCCC(O)(P(=O)(O)O)P(=O)(O)O`, for which the activity, negative = inhibition is 4.48% in assay [1] (setting [2]) and -11.5% in assay [1] (setting [3]). The Potency entry in the assay with 3D7, with 7G8, in the assay on AA1029, with AS120, with ATS189 and with ATS95 was “inactive” each time.
Consider `CCC(C(=O)OCCN(CC)CC)c1ccccc1` (stereo not given), for which the values for the activity, negative = inhibition in assay [1] (setting [2]) and in assay [1] (setting [3]) were -4.21% and 8.52%, respectively. Also, the Potency entry in the assay on 3D7, with 7G8, in the assay with AA1029, in the assay on AS120, with ATS189 and with ATS95 was “inactive” throughout.
In the case of `CC(=O)Nc1c(I)cc(I)c(C(=O)O)c1I`, the activity, negative = inhibition in assay [1] (setting [2]) was 6.87%; in assay [1] (setting [3]), 14.3%. The Potency result in the assay on 3D7, in the assay with 7G8, in the assay with AA1029, in the assay on AS120, with ATS189 and in the assay on ATS95 was “inactive” throughout.
As for `CCOc1ccc2nc3cc(N)ccc3c(N)c2c1`, the Potency was 7.94 µM (active) in assay [1] (parasite line A); 5.01 µM (active) in assay [1] (parasite line B); 11.2 µM (active) in the assay on 3D7; 1.78 µM (active) in the assay on 7G8; 7.94 µM (active) in the assay on AA1029; 8.91 µM (active) in the assay with AS120. The values for the Potency with ATS189 and with ATS95 were 7.08 µM (active) and 10 µM (active), respectively.
For `Cc1ccnc(NS(=O)(=O)c2ccc(N)cc2)n1`, the activity, negative = inhibition in assay [1] (setting [4]) was 9.46%; in assay [1] (setting [5]) it was -14.9%. Further, the Potency entry in the assay with 3D7, in the assay with 7G8, in the assay with AA1029, with AS120, in the assay with ATS189 and in the assay on ATS95 was “inactive” each time.
As for `O=C1CCC(c2ccc(-n3ccnc3)cc2)=NN1`, the activity, negative = inhibition in assay [1] (setting [2]) was 16%; in assay [1] (setting [3]) it was 14.3%. Also, the Potency result with 3D7, in the assay on 7G8, with AA1029, in the assay with AS120, in the assay on ATS189 and in the assay on ATS95 was “inactive” in each case.
With `COc1cc(OC)cc(OC)c1`, the results for the activity, negative = inhibition in assay [1] (setting [2]) and in assay [1] (setting [3]) were 14.7% and 2.05%, respectively. Further, the Potency entry with 3D7, in the assay with 7G8, with AA1029, with AS120, with ATS189 and in the assay with ATS95 was “inactive” in each case.
Consider `CCCCOc1ccc(C(=O)CCN2CCCCC2)cc1`, for which the activity, negative = inhibition is 2.86% in assay [1] (setting [4]) and -20.7% in assay [1] (setting [5]). Moreover, the Potency result with 3D7, in the assay on 7G8, in the assay with AA1029, with AS120, in the assay on ATS189 and in the assay on ATS95 was “inactive” each time.
As to `O=C(O)c1cc2cc(Cc3cccnc3)ccc2o1`, the activity, negative = inhibition in assay [1] (setting [2]) was 9.24%; in assay [1] (setting [3]), 5.6%. The Potency result with 3D7, in the assay on 7G8, in the assay on AA1029, with AS120, in the assay on ATS189 and in the assay with ATS95 was “inactive” in each case.
Turning to `C[C@H](O)C(=O)Nc1c(I)c(C(=O)NC(CO)CO)c(I)c(C(=O)NC(CO)CO)c1I`, the results for the activity, negative = inhibition in assay [1] (setting [4]) and in assay [1] (setting [5]) were -8.8% and 10.5%, respectively. Moreover, the Potency result in the assay on 3D7, with 7G8, with AA1029, with AS120, with ATS189 and in the assay with ATS95 was “inactive” in each case.
With `CC(=O)OCC(=O)NCCCOc1cccc(CN2CCCCC2)c1`, the results for the activity, negative = inhibition in assay [1] (setting [2]) and in assay [1] (setting [3]) were 16.5% and 8.13%, respectively. Also, the Potency entry in the assay on 3D7, in the assay on 7G8, with AA1029, in the assay on AS120, in the assay with ATS189 and with ATS95 was “inactive” throughout.
As for `CC(C)(CO)[C@@H](O)C(=O)NCCCO`, the activity, negative = inhibition was 10.4% in assay [1] (setting [2]) and -1.02% in assay [1] (setting [3]). The Potency result with 3D7, in the assay with 7G8, in the assay with AA1029, in the assay on AS120, with ATS189 and in the assay on ATS95 was “inactive” in each case.
For `C[C@@H]1C[C@H]2[C@@H]3CCC4=CC(=O)C=C[C@]4(C)[C@@]3(F)[C@@H](O)C[C@]2(C)[C@H]1C(=O)CO`, the figures for the activity, negative = inhibition in assay [1] (setting [2]) and in assay [1] (setting [3]) were -3.59% and -8.33%, respectively. Also, the Potency entry in the assay with 3D7, in the assay on AA1029, with AS120 and in the assay on ATS95 was “inactive” each time. For the same molecule, the results for the Potency with 7G8 and in the assay on ATS189 were 11.2 µM (active) and 0.316 µM (active), respectively.
As to `CN(C)/N=N/c1nc[nH]c1C(N)=O`, the values for the activity, negative = inhibition in assay [1] (setting [2]) and in assay [1] (setting [3]) were 8.05% and 1.17%, respectively. Further, the Potency result in the assay with 3D7, in the assay with 7G8, in the assay with AA1029, in the assay on AS120, with ATS189 and with ATS95 was “inactive” in each case.
On to `Cc1c(C)n(CCN(C)C)c2ccc(C(=O)OCCN(C)C)cc12`, for which the activity, negative = inhibition is -7.71% in assay [1] (setting [2]) and -8.88% in assay [1] (setting [3]). Also, the Potency entry with 3D7, with AA1029, in the assay on AS120, with ATS189 and in the assay with ATS95 was “inactive” each time. Moreover, in the assay with 7G8, the Potency is 8.91 µM (active).
Turning to `Cc1cc(N)c2cc(NC(=O)Nc3ccc4nc(C)cc(N)c4c3)ccc2n1`, the Potency in assay [1] (parasite line A) was 8.91 µM (active); in assay [1] (parasite line B), 11.2 µM (active); in the assay with 3D7 it was 7.08 µM (active); in the assay with 7G8, 2.24 µM (active); with AA1029, 14.1 µM (active); in the assay with AS120, 12.6 µM (active). For the same molecule, the results for the Potency in the assay on ATS189 and with ATS95 were 5.62 µM (active) and 11.2 µM (active), respectively.
Take `C[C@]12CCC(=O)C=C1CC[C@H]1[C@@H]3CC[C@](O)(C(=O)CO)[C@@]3(C)C[C@H](O)[C@@]12F`: the figures for the activity, negative = inhibition in assay [1] (setting [2]) and in assay [1] (setting [3]) were 4.53% and 9.81%, respectively. Further, the Potency result in the assay with 3D7, with 7G8, with AA1029, in the assay with AS120, with ATS189 and with ATS95 was “inactive” each time.
As for `CN1C(CCl)Nc2cc(Cl)c(S(N)(=O)=O)cc2S1(=O)=O` (stereo not given), the activity, negative = inhibition was 6.24% in assay [1] (setting [2]) and -11.6% in assay [1] (setting [3]). Also, the Potency result in the assay on 3D7, in the assay on 7G8, with AA1029, with AS120, in the assay with ATS189 and in the assay with ATS95 was “inactive” each time.
Take `OCc1ccccc1O`: the activity, negative = inhibition in assay [1] (setting [2]) was 6.96%; in assay [1] (setting [3]), 8.72%. Further, the Potency result with 3D7, in the assay with 7G8, in the assay with AA1029, in the assay with AS120, with ATS189 and in the assay on ATS95 was “inactive” each time.

The values are drawn from PubChem BioAssay (NCATS).
